From PubChem BioAssay (NCATS)
Results filed as inconclusive are left out. The source made the active and inactive calls. Calls follow the shape of the dose curve; as a rule, active = well fitted inhibition curve with a large enough effect; inconclusive = small, poorly fitted or top-dose-only effect; inactive = flat fitted curve, though single readings scatter.

Tested on: CRL-7250
Test: qHTS assay to identify novel small-molecules to repurpose for Merkel cell carcinoma treatment (AID 1296009); also: nearly all actives have a fitted effect of over 60% in size
Details: MCC and control cell lines, CellTiter-Glo viability, 72 h; series mostly up to 92 µM; activity change, negative = cytotoxicity: at the top concentration
Procedure, shortened: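 Dose-response viability screen; 72 hr exposure at 37 degree celsius; CellTiter-Glo added, 10 min room temperature, luminescence read; RLUs scaled between no-cell and DMSO wells.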

SMILES	outcome
CCCCC(=O)N1c2ccccc2NC2=C(C(=O)CCC2)C1c1ccccc1Cl (stereo not given)	inactive
COC(=O)[C@@H]1C2CC3c4[nH]c5ccccc5c4CCN3CC2CC[C@@H]1O (stereo not given in full)	inactive
CC(C)S(=O)(=O)NC[C@H](C)c1ccc(NC(=O)c2cc(F)cc(F)c2)cc1	inactive
O=C(O[C@@H]1O[C@H](CO)[C@@H](O)[C@H](O)[C@H]1O)c1ccccc1	inactive
OC/C=C/C=C/[C@H]1Cc2cc(O)cc(O)c2O1	inactive
CC1(C)CCC2(C(=O)OC3OC(COC4OC(CO)C(O)C(O)C4O)C(O)C(O)C3O)CCC3(C)C(=CCC4C5(C)CCC(O)C(C)(C(=O)O)C5CCC43C)C2C1O (stereo not given)	inactive [at 9.27 µM]
C=C(C)C1CCC2(C(=O)O[C@@H]3O[C@H](CO[C@@H]4O[C@H](CO)[C@@H](O)[C@H](O)[C@H]4O)[C@@H](O)[C@H](O[C@@H]4O[C@@H](C)[C@H](O)[C@@H](O)[C@H]4O)[C@H]3O)CCC3(C(=O)O)C(CCC4C5(C)CCC(O)C(C)(C)C5CCC43C)C12 (stereo not given in full)	inactive [at 9.27 µM]
CC(=O)OC1CC(C)C2(CCC3(CC(=O)OC3O)O2)C2(C)CCCC(C)(C)C12 (stereo not given)	inactive [at 17.4 µM]
CNC(=O)c1ccc2cc([C@@]3(O)CCn4cncc43)ccc2c1	inactive
O=[N+]([O-])c1ccc(Oc2ccc3c(c2)CCC(c2ccccc2)O3)nc1 (stereo not given)	inactive
COc1ncc2cc(C(=O)Nc3cc(C(=O)NCc4cccc(Cl)c4)ccc3Cl)c(=O)[nH]c2n1	inactive
COc1cc(CCc2ccccc2)c(C(=O)O)c2c1CC(C(C)(C)O)O2 (stereo not given)	inactive
CC(C)C1=CC2=CCC3[C@](C)(CCC[C@@]3(C)C(=O)O)C2CC1=O (stereo not given in full)	inactive
C=C1CC[C@@]2(OC1)O[C@H]1CC3C4CC=C5C[C@@H](O[C@@H]6O[C@@H](C)[C@H](O)[C@@H](O)[C@H]6O)C[C@@H](O[C@@H]6O[C@H](C)[C@H](O)[C@H](O)[C@H]6O[C@@H]6O[C@@H](C)[C@H](O)[C@@H](O)[C@H]6O)[C@]5(C)C4CC[C@]3(C)[C@H]1[C@@H]2C (stereo not given in full)	inactive [at 9.27 µM]
CC1CC=C2C1CC1(O)C(=O)CC2(C)C1(C)CO (stereo not given)	inactive
CCC/C=C/C(=O)O[C@H]1CC(C)(C)CC2[C@@]13[C@H](O)C[C@]1(C)[C@@]2(CCC2[C@@]4(C)CC[C@H](O[C@@H]5O[C@H](C(=O)O)[C@@H](O)[C@H](O[C@@H]6O[C@H](CO)[C@H](O)[C@H](O)[C@H]6O[C@@H]6O[C@@H](C)[C@H](O)[C@@H](O)[C@H]6O[C@@H]6OC[C@](O)(CO)[C@H]6O)[C@H]5O[C@@H]5O[C@H](CO)[C@H](O)[C@H](O)[C@H]5O)C(C)(C)C4CC[C@]21C)O[C@H]3O (stereo not given in full)	inactive [at 9.27 µM]
CC1(C)CC2C(O)C3=C(CC(C)(O)C2C1)C(=O)OC3 (stereo not given)	inactive
Oc1ccc([C@H]2COc3cc(O)ccc3C2)cc1	inactive
COc1cc([C@@H]2Oc3c(OC)cc(CCCO)cc3[C@@H]2CO[C@@H]2O[C@H](CO)[C@@H](O)[C@H](O)[C@H]2O)ccc1O	inactive [at 17.4 µM]
C=C(C)[C@@H]1CC[C@]2(C(=O)O)CC[C@]3(C)C(CCC4[C@]5(C)C(CC[C@]43C)C(C)(C)[C@@H](O)[C@@H]5C(=O)O)C12 (stereo not given in full)	inactive [at 17.4 µM]

SMILES	outcome
C/C=C(/C)C(=O)O[C@H]1C[C@]2(C)O[C@@H]2[C@@H](OC(C)=O)[C@@]2(C)CC[C@@](O)(C(C)C)[C@H]12	inactive
O=C(NCc1ccc(OC(F)(F)F)cc1)C1c2ccccc2C(=O)N1C1CCOCC1 (stereo not given)	inactive
O=C1NC(Cc2ccccc2)C(=O)N2CCCC12 (stereo not given)	inactive
CC1=C2C(=O)C=C(CO)C2C2OC(=O)C(CS(=O)(=O)O)C2C(OC(=O)Cc2ccc(O)cc2)C1 (stereo not given)	inactive [at 17.4 µM]
N#Cc1c[nH]c2c(C(=O)N3CCN(CCc4ccc(F)cc4)CC3)cccc12	inactive
CC(=O)NC(C(=O)OC1CCC(C)(C)C2CC=C3C(=O)OCC3C12C)C(C)C (stereo not given)	inactive
CC(C)C1CCC(C(=O)N[C@@H](Cc2ccccc2)C(=O)O)CC1 (stereo not given in full)	inactive
CC(C)=C[C@@H]1[C@H](CO[C@@H]2O[C@H](CO)[C@@H](O)[C@H](O)[C@H]2O)C1(C)C	inactive
N#CC(c1ccnc(OCc2ccc(CN3CCOCC3)cc2)n1)c1nc2ccccc2s1 (stereo not given)	inactive
CC(=O)OCC(Cc1ccccc1)NC(=O)C(Cc1ccccc1)NC(=O)c1ccccc1 (stereo not given)	inactive [at 17.4 µM]
CC1=CC(=O)CC(C)(CO[C@@H]2O[C@H](CO)[C@@H](O)[C@H](O)[C@H]2O)C1(O)/C=C/C(C)=C/C(=O)O (stereo not given in full)	inactive [at 17.4 µM]
CC(=O)O[C@@H]1[C@@H](OC(=O)/C=C/c2ccccc2)[C@@H](OC(C)=O)[C@H](O[C@H]2[C@@H]3C=CO[C@@H](O[C@@H]4O[C@H](CO)[C@@H](O)[C@H](O)[C@H]4O)[C@@H]3[C@@]3(CO)O[C@@H]23)O[C@H]1C	inactive [at 17.4 µM]
CC(=O)O[C@@H]1CC2C(C)(C)C(=O)C=C[C@]2(C)C2CC[C@@]3(C)[C@H](c4ccoc4)OC(=O)[C@H]4O[C@]43[C@@]21C (stereo not given in full)	inactive [at 17.4 µM]
COc1cccc(OC)c1-c1nc(C(=O)N[C@@H](CC(C)C)C(=O)O)cn1-c1ccnc2cc(Cl)ccc12	inactive
O=C(O)Cc1nn(Cc2nc3cc(C(F)(F)F)ccc3s2)c(=O)c2nccnc12	inactive
O=S(=O)(O)c1ccc(Nc2ncnc3c2ncn3[C@@H]2O[C@H](CO)[C@@H](O)[C@H]2O)cc1	inactive
CC1=C2C[C@@]3(C)[C@@H](CCC[C@@H]3C)C[C@@]2(O)OC1=O	inactive
COc1ccc(-c2nc(-c3ccc(-c4cccc(Cl)c4)o3)[nH]c2-c2ccc(OC)cc2)cc1	inactive
CC12CCC3c4ccc(O)cc4CCC3C1CCC2OC1OC(C(=O)O)C(O)C(O)C1O (stereo not given)	inactive
NCCCC[C@H](NC(=O)[C@@H]1Cc2ccccc2CN1C(=O)CCC(=O)c1ccccc1)C(=O)NCC(c1ccccc1)c1ccccc1	inactive
